Drawing on PubChem BioAssay AID901 (National Center for Advancing Translational Sciences (NCATS), 2007), this text covers outcome for 76 molecules.

The structures appear in SMILES notation. Screen size: about 120,000 compounds; fewer than 10 were called active. Not shown: some 4% with an inconclusive outcome. Calls come from the whole dose curve; as a rule, active = well fitted curve in the direction sought with a large enough effect in the signal ratio (not every such curve was filed as active); inconclusive = small, poorly fitted or top-dose-only effect, or a change in a side signal; inactive = no such curve, though single readings can be large or run the other way; the % refers to the signal ratio. The list is a sample of the results.

Chain of Inositol monophosphatase 1 (Rattus norvegicus) (P97697 whole entry, looked up): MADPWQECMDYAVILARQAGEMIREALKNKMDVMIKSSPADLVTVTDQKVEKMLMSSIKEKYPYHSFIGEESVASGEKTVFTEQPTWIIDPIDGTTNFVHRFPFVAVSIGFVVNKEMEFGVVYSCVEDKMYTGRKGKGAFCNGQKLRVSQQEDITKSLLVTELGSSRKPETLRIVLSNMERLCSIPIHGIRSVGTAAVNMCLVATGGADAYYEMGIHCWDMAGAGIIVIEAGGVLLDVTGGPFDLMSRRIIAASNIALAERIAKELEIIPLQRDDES

This assay concerns the target Inositol monophosphatase 1 (Rattus norvegicus) (UniProt P97697). Briefly: qHTS Assay for Identifying the Cell-Membrane Permeable IMPase Inhibitors.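 Note: higher means more IMPase inhibition seen as more IP1 and lower FRET ratio.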 Conditions: CHO-M1 cells, HTRF TR-FRET ratio; series mostly up to 46.1 µM. An excerpt: NCGC IMPase Assay Overview
Lithium has been widely used for the treatment of bipolar disorder. But lithium has a narrow therapeutic index and it can cause side effects such as thirst, weight gain, tremor, polyuria and memory problems. Although the mechanism for lithium action in treatment of bipolar disorder is still not fully understood, inhibition of inositol monophosphatase (IMPase) and the subsequent depletion of the inositol pool in living cells have been implicated as the primary therapeutic benefit of lithium therapy. Therefore, a selective IMPase inhibitor with reduced side effects might be a good drug candidate to replace lithium for the treatment of bipolar disorder. Several IMPase inhibitors have been discovered previously. However, they are not suitable for therapeutic use because of their poor cell membrane penetrability or oral bioavailability; the development of new cell-permeable IMPase inhibitors is needed.
IMPase catalyzes the hydrolysis of inositol-1-phosphate (IP1) to release free inositol. Binding of an agonist to a Gq coupled GPCR results in the activation of PLC, which hydrolyzes the PIP2 to form inositol-1,4,5-trisphosphate (IP3) and diacyl glycerol (DAG). While DAG activates protein kinase C (PKC), IP3 triggers the elevation of intracellular free Ca2+. The IP3 is very rapidly inactivated by hydrolysis to IP2, IP1 and then inositol by a series of enzymes including IMPase. Free inositols are used for synthesis of PI and thus start another inositol cycle.
To identify new cell-permeable IMPase inhibitors, we developed a cell-based IMPase assay in which the cytosolic IP1 is measured by a time-resolved fluorescence resonance energy transfer (TR-FRET) assay. In this assay, an IP1 specific antibody is used to detect the labeled IP1 tracer. When the cell lysate contains the elevated IP1 due to the inhibition of IMPase, the TR-FRET between the labeled antibody and IP1 tracer is disrupted resulting in a reduction in the total signal. Since the TR-FRET is used, this cell-based assay is a homogenous assay without cell wash and medium change that is suitable for assay miniaturization and HTS.
NCGC IMPase Assay Protocol Summary
A Chinese hamster ovary (CHO) cell line stably expressing the M1 receptor (CHO-M1) was obtained from ATCC and maintained in F-12 Kaighn's media (Invitrogen, Carlsbad, CA, 21127) supplemented with 10 % FBS, 100 units/ml penicillin, 100 ug/ml streptomycin and 250 ug/ml geneticin at 37C, 5% CO2 in a humidified atmosphere. Before the assay, aliquots of cells were frozen and stored at -135C. The assay was performed in 1536-well format. Data are reported for both the ratio of the two emission wavelengths, and also for the component 'donor' channel, Em2=620. […] AC50 values were determined from concentration-response data modeled with the standard Hill equation.
IMPase 1536-well assay protocol:
(1) Plate 4 ul/well (2000 cells) of cell suspension from frozen CHO-M1 Cells in white, tissue culture treated 1536-well plates that are cultured at 37C, 5 % CO2 for 16 to 30 hours.
(2) Add 23 nl/well of compound in DMSO solution. The final titration for each compound was between 0.6 nM and 46 uM.
(3) Add 1 ul of carbachol (50 uM in stimulation buffer containing10mM HEPES, 1mM CaCl2, 0.5 mM MgCl2, 4.2 mM KCl, 146 mM NaCl, 5.5 mM glucose, 50mM LiCl, pH 7.4.
(4) Incubation at 37C, 5 % CO2 for 30 min.
(5) Add 1 ul/well of d2-conjugated IP1 (d2-IP1) and 1 ul/well of Eu+ cryptate conjugated anti-IP1 antibody (Eu+-Ab) prepared in the cell lysis buffer, both from the IP-One kit (Cisbio, MA).
(6) Incubate at room temperature for 10 minutes.
(7) Detect the assay plate (Ex = 320, Em1 =665 and Em2 620) in a ViewLux plate reader.
inositol monophosphatase, IMPase, IMPase inhibitor, lithium, bipolar disorder, IP-One, HTRF, qHTS, NIH roadmap, NCGC
Note: In the gene ID and protein GI references for this assay, rat IMPase is referenced instead of hampster as hamster accession numbers were not available.
Turning to `CC1=C(C(=O)Nc2ccccc2)C(c2ccc(C)cc2)n2nc(SCc3ccccc3C)nc2N1` (stereo unspecified), the outcome was inactive.

As to `FC(F)(F)c1cc(Nc2nc3ccccc3c3nncn23)ccc1Cl`, the result was inactive.

With `CCCSc1nc2sc3c(c2c(=O)n1-c1cccc(Br)c1)CC(C)(C)OC3`, the result was inactive. On to `COc1cccc(OCCn2c(-c3ccc(Br)cc3)nc3ccccc3c2=O)c1`, for which the outcome was inactive. The result for `CCOC(=O)c1c(N)n(-c2cccc(C)c2C)c2nc3ccccc3nc12` reads “inactive”; that for `Cc1ccc(NC(=O)c2sc3nc(N)c(C#N)cc3c2N)cc1`, “inactive”; that for `Cc1ccc2nc(-c3ccc(C)c(NC(=O)Cc4ccccc4)c3)oc2c1`, “inactive”.

As for `CN(Cc1ccccc1)C(=O)CCS(=O)(=O)c1cc(Br)cc2c1N(C(=O)C1CC1)CC2`, the outcome was inactive. The result for `COC(=O)c1ccc(OCC(O)CN(CCO)CC(O)Cn2ccc3ccccc32)cc1` (stereo unspecified) reads “inactive”; that for `COc1cccc(C(=O)NC2(C(F)(F)F)C(=O)Nc3c2c(=O)[nH]c(=O)n3-c2ccc(C)cc2)c1` (stereo unspecified), “inactive”; that for `COC(=O)c1c(NC(=O)C(C)Oc2ccc(Cl)c(C)c2)sc(C)c1C` (stereo unspecified), “inactive”. The result for `O=C(NCCCN1CCN(c2cccc(Cl)c2)CC1)c1nnc(Cc2ccc(F)cc2Cl)o1` reads “inactive”. The entry for `CCC(=O)NCc1cc(-c2nn(C)c(=O)c3ccccc23)ccc1OC` is “inactive”; for `CCCn1c(C)cc(/C=C(\C#N)C(=O)OCC(=O)Nc2cc(OC)c(OC)c(OC)c2)c1C` it is “inactive”; for `COc1ccc2nc(SCc3ccccc3)nc(C)c2c1` it is “inactive”. With `COc1ccc(-c2cc(C(F)(F)F)nc(SCC(=O)N(C)Cc3ccccc3)n2)cc1OC`, the outcome was inactive. The result for `O=C(COC(=O)c1cc([N+](=O)[O-])ccc1NCc1ccccc1)NC1CCCCC1` reads “inactive”; that for `CCCn1c(=N)n(CC(O)COc2ccccc2OC)c2ccccc21` (stereo unspecified), “inactive”. `COc1cccc(-c2nnc(SCC(=O)N3CCC(C)CC3)o2)c1`: the outcome was inactive.

Take `Cc1cc(C)cc(NC(c2nnc(-c3cccc(F)c3)o2)c2ccc(F)cc2Cl)c1` (stereo unspecified): the result was inactive.

On to `CCn1c2ccccc2c2cc(NC(=O)COc3ccc(C)cc3C)ccc21`, for which the outcome was inactive. The entry for `Cc1cccc(N2CCN(C(=O)c3ccc(Nc4nc5ccccc5n5nnnc45)cc3)CC2)c1C` is “inactive”. The entry for `O=C(Nc1ccc(Oc2ccccc2)cc1)C1CCN(S(=O)(=O)c2ccc(Cl)cc2)CC1` is “inactive”; for `CCOC(=O)c1cnc2c(C)cc(Cl)cc2c1NCCc1ccc(OC)c(OC)c1` it is “inactive”; for `C/C(CC1CC(C)(C)OC1=O)=N/Nc1nc(-c2ccccc2)cs1` (stereo unspecified) it is “inactive”.

With `Cc1ccc(C)c(N2CCN(C(=O)C3CCC(CNS(=O)(=O)c4cccs4)CC3)CC2)c1` (stereo unspecified), the result was inactive. For the molecule `CCc1nc2nc(C)cc(Nc3ccc(F)c(Cl)c3)n2n1`, the outcome was inactive. The result for `Cn1c(=O)c2c(nc(SCC(=O)Nc3ccc(F)cc3)n2Cc2ccc(Cl)cc2)n(C)c1=O` reads “inactive”; that for `COc1ccc(NC(=O)C2CCCN(S(=O)(=O)c3c(C)[nH]c(=O)[nH]c3=O)C2)c(OC)c1` (stereo unspecified), “inactive”; that for `OCC(CO)(CO)NCc1ccc(-c2ccccc2)cc1`, “inactive”. The entry for `CCCCCCCCC(=O)NCCOc1ccccc1` is “inactive”; for `Cc1cc(NC(=O)C2CCC(CNS(=O)(=O)c3ccc(Br)s3)CC2)ccc1Br` (stereo unspecified) it is “inactive”.

Take `C[n+]1ccccc1C1CCCC/C1=N\Nc1ccc([N+](=O)[O-])cc1[N+](=O)[O-]` (stereo unspecified): the result was inactive. `CC1=C(C(=O)OCC2CCCCC2)C(c2c(F)cccc2Cl)CC(=O)N1` (stereo unspecified): the outcome was inactive. For the molecule `CCN(C(=O)COC(=O)c1cc(NS(=O)(=O)c2ccc(Cl)c([N+](=O)[O-])c2)ccc1O)C1CCCCC1`, the result was inactive. Regarding `COC(=O)c1cc(NC(=O)CCS(=O)(=O)c2cc(Br)cc3c2N(C(=O)C2CC2)CC3)cc(C(=O)OC)c1`, the result was inactive.

With `COc1ccccc1CN(C)C(=O)C1(c2ccc(Cl)cc2)CC1`, the result was inactive. The entry for `COc1ccc(OC)c(NC(=O)C2CCN(S(=O)(=O)c3ccc(C)cc3)CC2)c1` is “inactive”. The entry for `COc1cc(/C=N/NC(=O)CCc2n[nH]c(=O)[nH]c2=O)ccc1O` is “inactive”; for `CCCCSc1ncnc2c1sc1nc(N3CCOCC3)c3c(c12)CCCC3` it is “inactive”; for `Cc1c(Cl)c([N+](=O)[O-])nn1CCCC(=O)NC(C)c1ccccc1` (stereo unspecified) it is “inactive”.

For `Cc1cc(C)cc(OCC(=O)Nc2c(C(=O)c3ccccc3)oc3ccccc23)c1`, the outcome was inactive. The result for `CCN(Cc1ccccc1)Cc1c(O)ccc2c(=O)c(-c3ccc(Cl)cc3Cl)coc12` reads “inactive”; that for `Cn1c(=O)c2c(ncn2CC(=O)Nc2cccc(C(F)(F)F)c2)n(C)c1=O`, “inactive”; that for `CSCCC(NC(=O)c1cc([N+](=O)[O-])cc([N+](=O)[O-])c1)c1nc2ccccc2[nH]1` (stereo unspecified), “inactive”. The entry for `CCOc1cc(NC(=S)NCCCOC)c(OCC)cc1NC(=O)c1ccco1` is “inactive”. On to `O=C(CN1CCc2ccccc21)NC(c1ccccc1)c1ccccc1`, for which the result was inactive.

On to `CCOC(=O)CC(NC(=O)C1c2ccccc2Oc2ccccc21)c1ccc(C)cc1` (stereo unspecified), for which the result was inactive. As to `O=C(COC(=O)CSc1nnc(-c2ccc(Cl)cc2)o1)Nc1cc(Cl)cc(Cl)c1`, the outcome was inactive. The result for `Cc1ccc(-c2nnc(Nc3ccc(OCC(N)=O)cc3)c3ccccc23)cc1S(=O)(=O)NCC1CCCO1` (stereo unspecified) reads “inactive”; that for `CCOC(=O)c1ccc(-c2ccc(/C=C(\C#N)C(=O)Nc3ccc(OCC)cc3)o2)cc1`, “inactive”. For the molecule `Cc1ccc(-n2c(SCC(=O)N3c4ccccc4Sc4ccccc43)nnc2-c2ccncc2)cc1`, the result was inactive. The entry for `CCn1c2ccccc2c2cc(CN3CCN(Cc4cccc(Cl)c4)CC3)ccc21` is “inactive”; for `O=C(Cc1ccc(Cl)cc1)Nc1ccc2nn(-c3ccc(Cl)cc3)nc2c1` it is “inactive”; for `CCNC(=S)N1CCC(c2nc3cc(C)c(C)cc3[nH]2)CC1` it is “inactive”. The result for `Cc1cc(Cl)ccc1OCC(=O)N(Cc1ccc(N(C)C)cc1)C1CCS(=O)(=O)C1` (stereo unspecified) reads “inactive”. The entry for `CCNS(=O)(=O)c1ccc(NC(=O)CSc2nc(-c3ccco3)cc(C(F)(F)F)n2)cc1` is “inactive”; for `N#C/C(=C\c1cccc(F)c1)c1nc(-c2cc3c(ccc4ccccc43)oc2=O)cs1` it is “inactive”. Take `Cc1ccc(N2CC(c3nnc(Cc4ccccc4Cl)o3)CC2=O)cc1` (stereo unspecified): the outcome was inactive. The result for `Cc1ccc(C(=O)Nc2nc(-c3ccccc3)ns2)cc1` reads “inactive”; that for `Cc1ccc(-n2c3nc(=O)[nH]c(=O)c-3cc3c(Cl)cccc32)cc1`, “inactive”; that for `COC(=O)c1c(C)oc2ccc(N(C(=O)Oc3ccccc3)S(=O)(=O)c3ccccc3)cc12`, “inactive”. The entry for `CCC(C(=O)OCC(=O)Nc1c(Cl)cc(Cl)cc1Cl)c1ccccc1` (stereo unspecified) is “inactive”. Regarding `CCn1c(=O)c(=O)n(CC)c2cc(N3CCCCC3)c(NC(=O)c3ccc(Cl)cc3)cc21`, the outcome was inactive. The entry for `COc1ccc(NC(=O)Cn2c(=O)n(Cc3ccc(C(=O)NCc4ccccc4Cl)cc3)c(=O)c3ccccc32)cc1` is “inactive”; for `CC1=Nc2cc(C(=O)N3CCC(C)CC3)ccc2Sc2ccc(Cl)cc21` it is “inactive”; for `COCCNC(=O)c1ccc2c(c1)N=C(C)c1cc(C)ccc1S2` it is “inactive”. In the case of `Cc1cccc(C)c1OCC(=O)NC(Cc1c[nH]c2ccccc12)C(=O)O` (stereo unspecified), the outcome was inactive.

For `COc1ccc(-c2csc3ncnc(Oc4ccc5c(C)cc(=O)oc5c4)c23)cc1`, the outcome was inactive. Consider `CC(C)(C)C(=O)NC(NC(=S)Nc1ccc(S(N)(=O)=O)cc1)C(Cl)(Cl)Cl` (stereo unspecified), for which the outcome was inactive.

With `CCOC(=O)c1cnc2ccc(F)cc2c1Nc1ccc2c(c1)OCCO2`, the outcome was inactive. `COc1ccc(CNC(=O)CCCn2nc(C)c([N+](=O)[O-])c2C)cc1`: the result was inactive. The result for `Cc1cc[n+](-c2[nH]c(=O)sc2/C=N/NC(=O)c2ccccc2[O-])cc1C` reads “inactive”. The entry for `COc1ccc(-c2noc(CCC(=O)N(C)c3ccccc3C)n2)cc1` is “inactive”. The entry for `CCOC(=O)c1c(C)n(S(=O)(=O)c2ccc(C)cc2C)c2ccc(NS(=O)(=O)c3ccc(C)cc3C)cc12` is “inactive”; for `CCC1CCCCN1C(=S)Nc1ccc(SC(F)F)cc1` (stereo unspecified) it is “inactive”.
